Screen size: about 39,000 compounds; about 1,500 (3.8%) were called active. The full list was thinned out, with actives kept by preference.
The molecules below were run on HSkMC (human skeletal muscle cells) (assay: cytotoxicity call (relative viability < 0.9)). Details: 10 µM.

SMILES | cytotoxicity call
Cc1ccc(S(=O)(=O)Nc2ccc3c(c2)C(=O)N([C@H](C)CO)C[C@@H](C)[C@H](CN(C)Cc2ccc(C(F)(F)F)cc2)O3)cc1 | active
COCC(=O)Nc1ccc2c(c1)OC[C@@H](C)N(C(=O)Cc1ccccn1)C[C@@H](C)[C@H](OC)CN(C)C2=O | inactive
C[C@H](CO)N1C[C@H](C)[C@@H](CN(C)Cc2ccc(Oc3ccccc3)cc2)Oc2c(NC(=O)c3ccc(-c4nccs4)cc3)cccc2C1=O | inactive
Cc1ccc(S(=O)(=O)N(C)C[C@@H]2OCCCC[C@H](C)Oc3ccc(NS(=O)(=O)c4ccc(Cl)cc4)cc3C(=O)N([C@@H](C)CO)C[C@H]2C)cc1 | inactive
COCC#Cc1ccc2c(c1)O[C@H](CN(C)S(=O)(=O)c1ccc(F)cc1)[C@@H](C)CN([C@@H](C)CO)S2(=O)=O | inactive
COc1ccc2cc(-c3cc(-c4cc(Cl)cc(Cl)c4)nn3[C@@H](C)c3ccc(C(=O)NCCC(=O)O)cc3)ccc2c1 | active
CC(C)NC(=O)N(C)C[C@@H]1Oc2ccc(NC(=O)C3CCCCC3)cc2C(=O)N([C@H](C)CO)C[C@@H]1C | inactive
C[C@@H]1O[C@H](O)[C@@H](F)[C@H](O)[C@@H]1O | inactive
C=CCNC(=O)[C@H]1[C@@H]2C(=O)O[C@@H](c3ccccc3)[C@@H](c3ccccc3)N2[C@@H](c2ccccc2OCCO)[C@]12C(=O)Nc1ccc(C#CC3=CCCCC3)cc12 | active
Cc1noc(C)c1NC(=O)Nc1cccc2c1O[C@@H](CN(C)C(=O)NC(C)C)[C@@H](C)CN([C@H](C)CO)C2=O | inactive
Cc1noc(C)c1NC(=O)N(C)C[C@@H]1Oc2ccc(NS(=O)(=O)c3c(C)noc3C)cc2CC(=O)N([C@H](C)CO)C[C@H]1C | inactive
O=C(O)CCN1CCCCCC1=O | inactive
Cc1ccc(Oc2ccc(CN)cc2)cc1 | inactive
C[C@@H]1CN([C@@H](C)CO)C(=O)Cc2cc(NS(=O)(=O)c3ccc(F)cc3)ccc2O[C@@H]1CN(C)Cc1ccc(Cl)c(Cl)c1 | active
C[C@@H]1CN([C@@H](C)CO)C(=O)c2cccc(NC(=O)NC3CCCCC3)c2O[C@H]1CN(C)Cc1ccc(Cl)c(Cl)c1 | inactive
C[C@@H]1CCCCO[C@H](CN(C)Cc2ccc3c(c2)OCO3)[C@@H](C)CN([C@@H](C)CO)C(=O)c2cc(NC(=O)NC3CCCCC3)ccc2O1 | inactive
COc1ccc(OCC(=O)NCC(=O)O)cc1 | inactive
COc1ccc([Si](C)(C)[C@@H]2[C@@H](CCn3cc(CCO)nn3)O[C@]3(C(=O)N(Cc4cccc(N5C(=O)c6cccc7cccc5c67)c4)c4ccccc43)[C@H]2C)cc1 | active
Cc1noc(C)c1NC(=O)Nc1ccc2c(c1)CC(=O)N([C@H](C)CO)C[C@@H](C)[C@@H](CN(C)C(=O)Nc1cccc3ccccc13)O2 | inactive
C=CCC[C@H](Cc1ccc(F)cc1)C(=O)OC[C@H](Cc1c[nH]c2ccccc12)NC(=O)[C@@H](CC=C)CC(=O)N(CCO)Cc1ccccc1 | active
Cc1cc(-c2ccc(N=Nc3ccc4c(S(=O)(=O)[O-])cc(S(=O)(=O)[O-])c(N)c4c3O)c(C)c2)ccc1N=Nc1ccc2c(S(=O)(=O)[O-])cc(S(=O)(=O)[O-])c(N)c2c1O.[Na+].[Na+].[Na+].[Na+] | active
Cc1noc(C)c1NC(=O)N(C)C[C@@H]1OCCCC[C@@H](C)Oc2ccc(NC(=O)NC3CCCCC3)cc2C(=O)N([C@@H](C)CO)C[C@H]1C | inactive
C[C@@H]1CN([C@@H](C)CO)C(=O)c2cc(NC(=O)Nc3cccc4ccccc34)ccc2O[C@@H](C)CCCCO[C@@H]1CN(C)Cc1ccc2c(c1)OCO2 | inactive
Cc1noc(C)c1NC(=O)Nc1ccc2c(c1)C(=O)N([C@H](C)CO)C[C@H](C)[C@H](CN(C)Cc1ccc(C(F)(F)F)cc1)OCCCC[C@H](C)O2 | inactive

SMILES | cytotoxicity call
CC[C@@H](C)n1ncn(-c2ccc(N3CCN(c4ccc(OC[C@H]5CO[C@](Cn6cncn6)(c6ccc(Cl)cc6Cl)O5)cc4)CC3)cc2)c1=O | inactive
O=C(C[C@H]1C[C@H]2c3cc(NS(=O)(=O)c4ccc(F)cc4)ccc3O[C@H]2[C@@H](CO)O1)NC1CCCCC1 | inactive
C[C@@H]1CN([C@@H](C)CO)C(=O)c2cccc(NC(=O)Nc3ccccc3)c2O[C@@H]1CN(C)C(=O)Nc1cccc2ccccc12 | active
Cc1cc(-c2ccc(NN=C3C=Cc4c(S(=O)(=O)O)cc(S(=O)(=O)O)c(N)c4C3=O)c(C)c2)ccc1NN=C1C=Cc2c(S(=O)(=O)O)cc(S(=O)(=O)O)c(N)c2C1=O | inactive
COc1ccc(S(=O)(=O)Nc2ccc3c(c2)C(=O)N([C@@H](C)CO)C[C@H](C)[C@@H](CN(C)Cc2ccc(Cl)c(Cl)c2)OCCCC[C@@H](C)O3)cc1 | active
CC(C)NC(=O)Nc1ccc2c(c1)CC(=O)N([C@H](C)CO)C[C@H](C)[C@@H](CN(C)S(=O)(=O)c1cccs1)O2 | inactive
C[C@@H]1CN([C@@H](C)CO)C(=O)c2cc(NC(=O)Nc3ccc(C(F)(F)F)cc3)ccc2O[C@@H]1CN(C)C(=O)Nc1ccccc1 | active
C=CC[C@H](CC(=O)N(CCO)Cc1ccccc1)C(=O)N[C@H](COC(=O)[C@H](CC=C)NC(=O)OCC1c2ccccc2-c2ccccc21)C(C)(C)C | inactive
C[C@@H]1CN([C@@H](C)CO)C(=O)c2cccc(NS(=O)(=O)c3cn(C)cn3)c2O[C@H]1CN(C)S(=O)(=O)c1ccc(Cl)cc1 | inactive
CCc1c(c/2[nH]c1/C=C/1\N=C(/C(=C/3\N=C(/C=C/4\N/C(=C2)C(=C4C)C=C)[C@@H](C)[C@@H]3CCC(=O)O)CC(=O)N[C@@H](CC(=O)O)C(=O)O)C(=C1C)C(=O)O)C | inactive
C[C@H]1CN([C@@H](C)CO)C(=O)Cc2cc(NC(=O)Nc3ccccc3)ccc2O[C@H]1CN(C)Cc1ccc(Oc2ccccc2)cc1 | active
COc1ccc(NC(=O)Nc2ccc3c(c2)C(=O)N([C@@H](C)CO)C[C@@H](C)[C@@H](CN(C)Cc2ccccc2)OCCCC[C@@H](C)O3)cc1 | inactive
C[C@H](CO)N1C[C@H](C)[C@@H](CN(C)S(=O)(=O)c2cccs2)OCCCC[C@H](C)Oc2ccc(NC(=O)Nc3ccc(C(F)(F)F)cc3)cc2C1=O | inactive
CC(C)(C)[S@](=O)N1Cc2cc(C(=O)NCc3ccncc3)nc(-c3cccc(-c4cccc(C#N)c4)c3)c2[C@@H]1CCO | inactive
COc1ccc(NC(=O)Nc2cccc3c2O[C@@H](CN(C)Cc2ccc(-c4ccccc4)cc2)[C@H](C)CN([C@@H](C)CO)C3=O)cc1 | inactive
COc1ccc(cc1)CN1C[C@]2(CCN(CC2)C(=O)Nc2cccc(c2)F)c2c([nH]c3cc(ccc23)OC)[C@@H]1CO | inactive
COc1ccc(C#Cc2ccc3c(c2)[C@]2(C(=O)N3)[C@H](C(=O)N3CCc4cc(OC)c(OC)cc4C3)[C@H]3C(=O)O[C@H](c4ccccc4)[C@H](c4ccccc4)N3[C@@H]2c2ccc(O)cc2)cc1 | inactive
CO[C@H]1CN(C)C(=O)c2cc(NC(=O)c3ccccc3)ccc2OC[C@H](C)N(C(=O)CN(C)C)C[C@@H]1C | inactive
Clc1cccn2nnnc12 | inactive
C=CCN(Cc1ccccc1)C(=O)[C@@H]1N(CCOCCO)C(=O)[C@@H]2[C@H](C(=O)O)[C@@H]3C=C[C@@]21O3 | inactive
c1cnc(-c2cc[nH]n2)cn1 | inactive
C[C@H]1CN([C@@H](C)CO)C(=O)Cc2cc(NC(=O)Nc3ccc(C(F)(F)F)cc3)ccc2O[C@H]1CN(C)C(=O)Nc1ccccc1 | active
O=C(C[C@@H]1CC[C@@H](NC(=O)c2cnccn2)[C@H](CO)O1)NCc1ccccc1F | inactive
COCCCNC(=O)[C@@]1(Cc2ccccc2I)c2ccccc2C(=O)N(C2CCCCC2)[C@H]1c1ccc(CO)cc1 | inactive

Reference: the antibiotic and cytotoxicity screens of Wong et al. (2023)
